The supplement of paper PMC8728848
The entries come from a sample that favours the strongest signals as a whole.

What was measured:
Assay in all cases: glycan array binding signal (z-score within array); higher = stronger binding
Settings in all cases: glycan notation: IUPAC condensed, linker removed
Fuc(a1-2)Gal(b1-3)GlcNAc = molecular target: Fuc(a1-2)Gal(b1-3)GlcNAc
How it was run: (§1)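 Arrays were curated from the Consortium for Functional Glycomics database, 3228 in total, and kept only where the protein sequence was available. Binding is expressed as a within-array Z-score. This score was averaged across arrays of the same protein sequence at different concentrations or buffers and across linkers, and negative values can be read as non-binding.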

[1] = molecular target: Fuc(a1-2)Gal(b1-3)GlcNAc6S
How it was run: as §1

Fuc(a1-2)Gal(b1-4)Glc = molecular target: Fuc(a1-2)Gal(b1-4)Glc
How it was run: as §1

[2] = molecular target: Fuc(a1-2)Gal(b1-4)GlcNAc(b1-3)GalNAc
How it was run: as §1

[3] = molecular target: Fuc(a1-2)Gal(b1-4)[Fuc(a1-3)]GlcNAc(b1-2)[Fuc(a1-2)Gal(b1-4)[Fuc(a1-3)]GlcNAc(b1-4)]Man(a1-3)[Fuc(a1-2)Gal(b1-4)[Fuc(a1-3)]GlcNAc(b1-2)Man(a1-6)]Man(b1-4)GlcNAc(b1-4)GlcNAc
How it was run: as §1

[4] = molecular target: Fuc(a1-2)Gal6S(b1-3)GlcNAc
How it was run: as §1

[5] = molecular target: Fuc(a1-2)[GalNAc(a1-3)]Gal(b1-3)GlcNAc(b1-2)Man(a1-3)[Fuc(a1-2)[GalNAc(a1-3)]Gal(b1-3)GlcNAc(b1-2)Man(a1-6)]Man(b1-4)GlcNAc(b1-4)GlcNAc
How it was run: as §1

[6] = molecular target: Fuc(a1-2)[GalNAc(b1-3)]Gal
How it was run: as §1

[7] = molecular target: Fuc(a1-3)[Gal(b1-4)]GlcNAc(b1-3)Gal(b1-4)[Fuc(a1-3)]GlcNAc(b1-3)Gal(b1-4)[Fuc(a1-3)]GlcNAc
How it was run: as §1

[8] = molecular target: Fuc(a1-3)[Gal3S(b1-4)]Glc
How it was run: as §1

[9] = molecular target: Fuc(a1-3)[GalNAc(b1-4)]GlcNAc6S
How it was run: as §1

[10] = molecular target: Gal(a1-3)Gal(b1-4)GlcNAc(b1-2)Man
How it was run: as §1

[11] = molecular target: Gal(a1-3)[Gal(a1-4)]Gal(b1-4)GlcNAc
How it was run: as §1

[12] = molecular target: Gal(b1-3)GalNAc(a1-3)[Fuc(a1-2)]Gal(b1-4)Glc
How it was run: as §1

[13] = molecular target: Gal(b1-3)GlcNAc(b1-2)Man(a1-3)[Gal(b1-3)GlcNAc(b1-2)Man(a1-6)]Man(b1-4)GlcNAc(b1-4)[Fuc(a1-6)]GlcNAc
How it was run: as §1

[14] = molecular target: Gal(b1-3)GlcNAc(b1-2)Man(a1-3)[GlcNAc(b1-4)][Gal(b1-3)GlcNAc(b1-2)Man(a1-6)]Man(b1-4)GlcNAc(b1-4)GlcNAc
How it was run: as §1

[15] = molecular target: Gal(b1-3)GlcNAc(b1-3)Gal(b1-4)GlcNAc(b1-3)Gal(b1-4)GlcNAc(b1-2)[Gal(b1-3)GlcNAc(b1-3)Gal(b1-4)GlcNAc(b1-3)Gal(b1-4)GlcNAc(b1-6)]Man(a1-6)[Gal(b1-3)GlcNAc(b1-3)Gal(b1-4)GlcNAc(b1-3)Gal(b1-4)GlcNAc(b1-2)Man(a1-3)]Man(b1-4)GlcNAc(b1-4)[Fuc(a1-6)]GlcNAc
How it was run: as §1

[16] = molecular target: Gal(b1-3)GlcNAc(b1-3)GalNAc
How it was run: as §1

[17] = molecular target: Gal(b1-3)GlcNAc(b1-6)[Gal(b1-3)]GalNAc
How it was run: as §1

[18] = molecular target: Gal(b1-4)GlcNAc(b1-2)Man(a1-3)[Gal(b1-4)GlcNAc(b1-2)Man(a1-6)]Man(b1-4)GlcNAc(b1-4)GlcNAc
How it was run: as §1

[19] = molecular target: Gal(b1-4)GlcNAc(b1-2)Man(a1-3)[GlcNAc(b1-2)Man(a1-6)]Man(b1-4)GlcNAc(b1-4)GlcNAc
How it was run: as §1

[20] = molecular target: Gal(b1-4)GlcNAc(b1-3)Gal(b1-4)GlcNAc
How it was run: as §1

Gal3S(b1-3)GalNAc = molecular target: Gal3S(b1-3)GalNAc
How it was run: as §1

Gal6S(b1-3)GlcNAc = molecular target: Gal6S(b1-3)GlcNAc
How it was run: as §1

Gal6S(b1-4)GlcNAc = molecular target: Gal6S(b1-4)GlcNAc
How it was run: as §1

GalNAc(a1-3)GalNAc = molecular target: GalNAc(a1-3)GalNAc
How it was run: as §1

[21] = molecular target: GalNAc(a1-3)GalNAc(b1-3)Gal(a1-4)Gal(b1-4)Glc
How it was run: as §1

[22] = molecular target: GalNAc(b1-3)Gal(a1-4)Gal(b1-4)GlcNAc(b1-3)Gal(b1-4)Glc
How it was run: as §1

[23] = molecular target: GlcNAc(b1-3)Gal(b1-4)GlcNAc(b1-2)Man(a1-3)[GlcNAc(b1-3)Gal(b1-4)GlcNAc(b1-2)Man(a1-6)]Man(b1-4)GlcNAc(b1-4)GlcNAc
How it was run: as §1

[24] = molecular target: GlcNAc(b1-3)Gal(b1-4)GlcNAc(b1-3)Gal(b1-4)GlcNAc(b1-3)Gal(b1-4)GlcNAc(b1-3)Gal(b1-4)GlcNAc(b1-2)[GlcNAc(b1-3)Gal(b1-4)GlcNAc(b1-3)Gal(b1-4)GlcNAc(b1-3)Gal(b1-4)GlcNAc(b1-3)Gal(b1-4)GlcNAc(b1-6)]Man(a1-6)[GlcNAc(b1-3)Gal(b1-4)GlcNAc(b1-3)Gal(b1-4)GlcNAc(b1-3)Gal(b1-4)GlcNAc(b1-3)Gal(b1-4)GlcNAc(b1-2)Man(a1-3)]Man(b1-4)GlcNAc(b1-4)[Fuc(a1-6)]GlcNAc
How it was run: as §1

Kdn(a2-3)Gal(b1-4)GlcNAc = molecular target: Kdn(a2-3)Gal(b1-4)GlcNAc
How it was run: as §1

Man(a1-2)Man(a1-3)Man = molecular target: Man(a1-2)Man(a1-3)Man
How it was run: as §1

[25] = molecular target: Man(a1-2)Man(a1-3)[Man(a1-2)Man(a1-6)]Man(a1-6)[Man(a1-2)Man(a1-2)Man(a1-3)]Man(b1-4)GlcNAc(b1-4)GlcNAc
How it was run: as §1

[26] = molecular target: Neu5Ac(a2-3)Gal(b1-3)GalNAc(b1-3)Gal(a1-4)Gal(b1-4)Glc
How it was run: as §1

[27] = molecular target: Neu5Ac(a2-3)Gal(b1-4)GlcNAc
How it was run: as §1

[28] = molecular target: Neu5Ac(a2-3)Gal(b1-4)GlcNAc(b1-2)Man(a1-3)[GlcNAc(b1-4)][Neu5Ac(a2-3)Gal(b1-4)GlcNAc(b1-2)Man(a1-6)]Man(b1-4)GlcNAc(b1-4)GlcNAc
How it was run: as §1

[29] = molecular target: Neu5Ac(a2-3)Gal(b1-4)GlcNAc(b1-2)Man(a1-3)[Neu5Ac(a2-3)Gal(b1-4)GlcNAc(b1-2)Man(a1-6)]Man(b1-4)GlcNAc(b1-4)GlcNAc
How it was run: as §1

[30] = molecular target: Neu5Ac(a2-3)Gal(b1-4)[Fuc(a1-3)]GlcNAc6S
How it was run: as §1

Neu5Ac(a2-3)GalNAc = molecular target: Neu5Ac(a2-3)GalNAc
How it was run: as §1

Neu5Ac(a2-6)Gal = molecular target: Neu5Ac(a2-6)Gal
How it was run: as §1

[31] = molecular target: Neu5Ac(a2-6)Gal(b1-4)GlcNAc(b1-2)Man(a1-6)[Man(a1-3)]Man(b1-4)GlcNAc(b1-4)GlcNAc
How it was run: as §1

[32] = molecular target: Neu5Ac(a2-6)Gal(b1-4)GlcNAc(b1-2)[Neu5Ac(a2-6)Gal(b1-4)GlcNAc(b1-4)]Man(a1-3)[GlcNAc(b1-4)][Neu5Ac(a2-6)Gal(b1-4)GlcNAc(b1-2)[Neu5Ac(a2-6)Gal(b1-4)GlcNAc(b1-6)]Man(a1-6)]Man(b1-4)GlcNAc(b1-4)GlcNAc
How it was run: as §1

[33] = molecular target: Neu5Ac(a2-6)Gal(b1-4)GlcNAc(b1-2)[Neu5Ac(a2-6)Gal(b1-4)GlcNAc(b1-4)]Man(a1-3)[GlcNAc(b1-4)][Neu5Ac(a2-6)Gal(b1-4)GlcNAc(b1-4)Man(a1-6)]Man(b1-4)GlcNAc(b1-4)GlcNAc
How it was run: as §1

[34] = molecular target: Neu5Ac(a2-6)Gal(b1-4)GlcNAc(b1-3)Gal(b1-4)GlcNAc(b1-3)Gal(b1-4)GlcNAc(b1-2)Man(a1-3)[Neu5Ac(a2-6)Gal(b1-4)GlcNAc(b1-3)Gal(b1-4)GlcNAc(b1-3)Gal(b1-4)GlcNAc(b1-2)Man(a1-6)]GalNAc
How it was run: as §1

[35] = molecular target: Neu5Ac(a2-6)Gal(b1-4)GlcNAc(b1-3)[Neu5Ac(a2-6)Gal(b1-4)GlcNAc(b1-6)]GalNAc
How it was run: as §1

[36] = molecular target: Neu5Gc(a2-3)Gal(b1-4)[Fuc(a1-3)]GlcNAc
How it was run: as §1

B1: B3GalT2 (Rattus norvegicus) (protein)
chain: LMLQWRRRHCCFAKMSWNAKRSLFRTHLMGVLSLVFLFAMFLFFNHHDWLPGRPGFKENPVTYTFRGFRSTKTETNQSSLRNIWKEVVPQTLRPQTATNSNNTELSPQGVTGLENTLSANGSIYNEKGTGHPNSYHFKYIINEPEKCQEKSPFLILLIAAEPGQIEARRAIRQTWGNETLAPGIQITRIFLLGISIKLNGYLQHAIQEESIQYHDIIQQEYLDTYYNLTIKTLMGMNWVATYCPHTPYVMKTDSDMFVNTEYLIHKLLKPDLPPRHNYFTGYLMRGYAPNRNKDSKWYMPPDLYPSERYPVFCSGTGYVFSGDLAEKIFKVSLGIRRLHLEDVYVGICLAKLRVDPVPPPNEFVFNHWRVSYSSCKYSHLITSHQFQPSELIKYWNHLQQNKHNACVNAAKEKAGRYRHRKLH
- glycan array binding signal (z-score) (Fuc(a1-2)Gal(b1-3)GlcNAc): 0.359
- glycan array binding signal (z-score) [1]: -0.012
- glycan array binding signal (z-score) (Fuc(a1-2)Gal(b1-4)Glc): -0.322
- glycan array binding signal (z-score) [2]: 0.324
- glycan array binding signal (z-score) [3]: -0.914
- glycan array binding signal (z-score) [4]: 0.207
- glycan array binding signal (z-score) [5]: -0.832
- glycan array binding signal (z-score) [6]: 3.23
- glycan array binding signal (z-score) [7]: -0.328
- glycan array binding signal (z-score) [8]: 0.499
- glycan array binding signal (z-score) [9]: 2.41
- glycan array binding signal (z-score) [10]: -0.684
- glycan array binding signal (z-score) [11]: 0.28
- glycan array binding signal (z-score) [12]: -0.035
- glycan array binding signal (z-score) [13]: -0.68
- glycan array binding signal (z-score) [14]: -0.55
- glycan array binding signal (z-score) [15]: 2.97
- glycan array binding signal (z-score) [16]: 0.129
- glycan array binding signal (z-score) [17]: 0.217
- glycan array binding signal (z-score) [18]: -0.8
- glycan array binding signal (z-score) [19]: -0.763
- glycan array binding signal (z-score) [20]: 0.439
- glycan array binding signal (z-score) (Gal3S(b1-3)GalNAc): 0.283
- glycan array binding signal (z-score) (Gal6S(b1-3)GlcNAc): 2.69
- glycan array binding signal (z-score) (Gal6S(b1-4)GlcNAc): -0.022
- glycan array binding signal (z-score) (GalNAc(a1-3)GalNAc): -0.798
- glycan array binding signal (z-score) [21]: -0.606
- glycan array binding signal (z-score) [22]: -0.596
- glycan array binding signal (z-score) [23]: -0.524
- glycan array binding signal (z-score) [24]: -1.04
- glycan array binding signal (z-score) (Kdn(a2-3)Gal(b1-4)GlcNAc): 2.76
- glycan array binding signal (z-score) (Man(a1-2)Man(a1-3)Man): 0.139
- glycan array binding signal (z-score) [25]: -0.337
- glycan array binding signal (z-score) [26]: -0.318
- glycan array binding signal (z-score) [27]: 1.9
- glycan array binding signal (z-score) [28]: 0.483
- glycan array binding signal (z-score) [29]: 1.88
- glycan array binding signal (z-score) [30]: 0.576
- glycan array binding signal (z-score) (Neu5Ac(a2-3)GalNAc): 2.8
- glycan array binding signal (z-score) (Neu5Ac(a2-6)Gal): 2.53
- glycan array binding signal (z-score) [31]: 0.005
- glycan array binding signal (z-score) [32]: 2.01
- glycan array binding signal (z-score) [33]: 1.82
- glycan array binding signal (z-score) [34]: 2.1
- glycan array binding signal (z-score) [35]: -1.14
- glycan array binding signal (z-score) [36]: -0.164
